Results published in PubChem BioAssay (NCATS).
Values joined by “and” are separate entries in the source; they are usually repeats but may differ in a detail not shown here. Identical values can stand only once. Inconclusive results are not listed. Active and inactive are the calls of the source. Calls follow the shape of the dose curve; as a rule, active = well fitted cell-killing curve with a large enough effect; inconclusive = small, poorly fitted or top-dose-only effect, or effect the other way; inactive = no such curve, though single readings can be large or run the other way.

Assay: Viability qHTS for spleen associated tyrosine kinase inhibitor (SYKi) naive MV4-11 cells (AID 1963823); also: nearly all actives have a fitted effect of over 40% in size
Conditions: MV4-11 AML viability, CellTiter-Glo luminescence, 72 h; series mostly up to 45 µM; viability (% of control): at the top concentration
From the text: Department of Medicine, Hematology/Oncology
University Hospital Frankfurt, Germany.
Trials have shown promising clinical activity of the selective SYK inhibitor entospletinib in patients with high expressing HOXA9/MEIS1 acute leukemias. As the development of resistance mechanisms is a common problem in the use of targeted drugs, we performed a chemical library screen to identify drug sensitivities in SYK inhibitor resistant AML cells. […] Glucocorticoids are potent immunosuppressants which work in part by inhibiting the transcription of cytokine genes.
Described herein is a viability screen to look for activity in the SYK inhibitor naive cell line against four NCATS compound libraries (MIPE 5.0, NPC, NPACT, and Kinase) totaling 11372 compounds. Active hits were reacquired for confirmation and further secondary assay testing.
SEQUENCE No. (e.g., 1, 2, 3, etc.); […] (e.g., Cells, Incubation, Reagent, etc.); VALUE; DESCRIPTION.
1; Media; 2uL; white, solid-bottom Corning assay plate.
2; Compounds; 23nL; Echo acoustic dispenser.
3; Cell; 5uL; 500 cells per well.
4: Incubation; 72hr; 37 C, 5% CO2, 95% humidity.
5; Reagent; 3uL; CellTiter-Glo reagent (Promega).
6; Incubation; 10min; room temperature.
7; Detection; Luminescence; ViewLux plate reader (PerkinElmer).
NOTES (numbers refer to Sequence numbers above
1. Quantitative high-throughput screening (qHTS) of small molecule compounds was conducted on naive SYKi MV4-11 cell line.
2. Twenty-three nanoliter of small molecule compounds were added to each assay plates using the Echo acoustic dispenser (Beckman Coulter).
3. Cells were seeded into the assay plates at a final density of 500 cells in 5uL of media per well using the Multi-drop Combi dispenser.
4. Plates were covered with stainless steel gasketed lids and incubated for 72 hours at standard cell culture conditions.
5. Viability was assessed by adding 3uL of CellTiter-Glo detection reagent (Promega).
6. Plates were covered with gasket lids and incubated for 10 minutes at room temperature.
7. Luminescence was measured on a ViewLux plate reader (PerkinElmer).
Potency is read from the fitted curve at half-maximal effect.

Row | Compound | Potency | viability (% of control)
1 | O=C(Nc1ccc(Cl)cc1)Nc1ccc(Cl)c(Cl)c1 | 9.44 µM (active) | –
2 | COc1c(OC2OC(CO)C(O)C(O)C2O)ccc(O)c1C(=O)OCc1ccccc1O[C@@H]1O[C@H](CO)[C@@H](O)[C@H](O)[C@H]1O (stereo not given in full) | – | 76.3% [at 17.3 µM] (inactive)
3 | CCn1cc(C(=O)O)c(=O)c2ccc(C)nc21 | – | 84.4% (inactive)
4 | OC[C@@]1(O)CO[C@@H](OC[C@H]2O[C@@H](Oc3c[nH]c4ccccc34)[C@H](O)[C@@H](O)[C@@H]2O)[C@@H]1O | – | 48% [at 17.3 µM] (inactive)
5 | CC(C)C[C@@H](N)C(=O)O | – | 84% (inactive)
6 | C=C1CCC2C(C(C)(C)O)CCC2(C)CC(O)C(=C)CCC1O (stereo not given) | 9.04 µM (active) | –
7 | O=C(NCC1CCCCN1)c1cc(OCC(F)(F)F)ccc1OCC(F)(F)F (stereo not given) | inactive | –
8 | Oc1ccc(C2=Cc3ccc(O)cc3OC2)cc1 | 0.417 µM (active) | –
9 | COc1cc2ncnc(Oc3cccc(NC(=O)Nc4cc(C(C)(C)C(F)(F)F)on4)c3)c2cc1OC | 0.164 µM (active) | –
10 | O=C(NCCN1CCOCC1)c1ccc(Cl)cc1 | – | 83.6% (inactive)
11 | O=c1sn(-c2cccc3ccccc23)c(=O)n1Cc1ccccc1 | 14.6 µM (active) | –
12 | Cc1ccc(OCCSc2ncccn2)c(Br)c1 | – | 55.1% (inactive)
13 | C[C@@H](O)[C@H]1C(=O)N2C(C(=O)O)=C(S[C@@H]3CN[C@H](CNS(N)(=O)=O)C3)[C@H](C)[C@H]12 | – | 82.2% (inactive)
14 | C[C@@H]1C[C@@H]2O[C@H]2/C=C\C=C\C(=O)Cc2c(Cl)c(O)cc(O)c2C(=O)O1 | 0.0404 µM (active) | –
15 | COc1ccccc1NC(=O)OCC1CCN(C(=O)OC(C)(C)C)CC1 | – | 61.5% (inactive)
16 | CC1(C)CC(=O)N(CCCCN2CCN(c3ncccn3)CC2)C(=O)C1 | – | 82.6% (inactive)
17 | COc1ccc(S(=O)(=O)Nc2cc(-c3c(O)ccc4ccccc34)c(O)c3ccccc23)cc1 | 1.18 µM (active) | –
18 | CC(=O)NC1C(OC(C)(C)C2CCC3(C)C=C(C4CCC5C4(C)CC(O)C4OC(C(C)(C)O)CCC45C)CCC3O2)OC(CO)C(O)C1O (stereo not given) | 1.93 µM (active) | –
19 | O=S(=O)(O)c1ccc2nc(-c3ccccc3)[nH]c2c1 | – | 52.1% (inactive)
20 | CC(C)c1c2cc(-c3ccnc(NC4CCC(NC5CCOCC5)CC4)n3)ccc2nn1C (stereo not given) | 130 nM (active) and 105 nM (active) | –

Row | Compound | Potency | viability (% of control)
21 | C[C@H]1[C@H](O)O[C@@H]2O[C@@]3(C)CC[C@H]4[C@H](C)CC[C@@H]1[C@@]24OO3 | 0.731 µM (active) | –
22 | CC[C@H]1OC(=O)C[C@@H](O)[C@H](C)[C@@H](O[C@@H]2O[C@H](C)[C@@H](O)[C@H](N(C)C)[C@H]2O)[C@@H](CCN2C[C@H](C)C[C@H](C)C2)C[C@@H](C)C(=O)/C=C/C(C)=C/[C@@H]1CO[C@@H]1O[C@H](C)[C@@H](O)[C@@H](OC)[C@H]1OC | – | 68.2% (inactive)
23 | OCC(Cc1ccccc1)Nc1nc(Oc2ccc3c(c2)CCC3)nc2c1ncn2Cc1ccc(-c2ccccc2)cc1 (stereo not given) | 18.4 µM (active) | –
24 | COc1cc(N2CCN(C(C)=O)CC2)ccc1Nc1ncc(Cl)c(Nc2ccc(N3CCN(C(C)=O)CC3)cc2OC)n1 | 291 nM (active) and 372 nM (active) | –
25 | NC(=O)c1cccc2c(NC(CN3CCC3)c3ccc(Cl)c(C(F)(F)F)c3)ncnc12 (stereo not given) | 1.48 µM (active) | –
26 | O=C(NN1CCCCC1)c1nn(-c2ccc(Cl)cc2Cl)c(-c2ccc(C#Cc3ccc(C(F)(F)F)cc3)s2)c1CNS(=O)(=O)N1CCCC1 | – | 91.2% (inactive)
27 | COc1cc(C2Oc3c(OC)cc(/C=C/C(=O)OC4CC(O)(C(=O)O)CC(O)C4O)cc3C2CO)ccc1O (stereo not given) | – | 91% [at 17.3 µM] (inactive)
28 | CC1(C)CCC(C)(C)c2cc(NC(=O)c3ccc(C(=O)O)cc3)ccc21 | – | 38.2% (inactive)
29 | Cc1cccc(C)c1NC(=O)CN1CCN(CCCC(c2ccc(F)cc2)c2ccc(F)cc2)CC1 | 10.6 µM (active) | –
30 | C=C(C)C(O)COc1ccc(CC(=O)O)cc1 (stereo not given) | – | 95.7% (inactive)
31 | COc1ccc(CCN(C)CCCC(C#N)(c2cc(OC)c(OC)c(OC)c2)C(C)C)cc1OC (stereo not given) | 23.7 µM (active) | –
32 | CCC(C(=O)O)c1ccc(N2Cc3ccccc3C2=O)cc1 (stereo not given) | – | 65.6% (inactive)
33 | C=C1C(=O)O[C@@H]2[C@H]1CC[C@H](C)C(CCC(=O)O)C2(C)O (stereo not given in full) | 5.8 µM (active) | –
34 | COc1ccc2cc(OCC3(C(=O)O)CN(C(=O)c4ccc(F)cc4)C3)ccc2c1 | – | 59.4% (inactive)
35 | CN1CCN(c2nc(-c3ccc(C(=O)NC4(C(=O)NCC#N)CCCCC4)cc3)cs2)CC1 | – | 85.1% (inactive)
36 | C[C@H](O)[C@H](O)/C=C/c1cccc(O)c1CO | – | 100% (inactive)
37 | C=C1C(=O)O[C@H]2C1CCC(C)=C1C(=O)C=C(C)[C@@]12O (stereo not given in full) | 7.31 µM (active) | –
38 | CC(C)c1ccc2c(c1)c(SC(C)(C)C)c(CC(C)(C)C(=O)O)n2Cc1ccc(Cl)cc1 | 16.6 µM (active) | –
39 | Cc1[nH]nc(C(F)(F)F)c1Cc1sc2c(c1C(=O)N1C[C@](C)(O)CO1)c(=O)n(C)c(=O)n2C(C)C | – | 61.3% (inactive)
40 | CC12CCC(OC3OC(CO)C(O)C(OC4OC(CO)C(O)C(O)C4O)C3O)CC1=CCC1C2CCC2(C)/C(=C3/COC(=O)C3)CCC12O (stereo not given) | – | 73.7% [at 17.3 µM] (inactive)
